High-throughput results as filed in PubChem.
IDE exosite inh = exo-site inhibitors of human IDE, primary screen, biochemical, fluorescence anisotropy, probe displacement; purified IDE, FL-6b probe fluorescence polarization; hits give low values; z-score at 20 µM; AID 1259349, 2017; Insulin-degrading enzyme (Homo sapiens), P14735; hit rate 6.3% among 17,000;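 active = z-score of -3 or lower, meaning strong loss of probe binding signal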;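 note: His-tagged human IDE residues 42-1019 made in E. coli with 30 nM FL-6b probe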
Target sequence (P14735 42-1019 limits assumed): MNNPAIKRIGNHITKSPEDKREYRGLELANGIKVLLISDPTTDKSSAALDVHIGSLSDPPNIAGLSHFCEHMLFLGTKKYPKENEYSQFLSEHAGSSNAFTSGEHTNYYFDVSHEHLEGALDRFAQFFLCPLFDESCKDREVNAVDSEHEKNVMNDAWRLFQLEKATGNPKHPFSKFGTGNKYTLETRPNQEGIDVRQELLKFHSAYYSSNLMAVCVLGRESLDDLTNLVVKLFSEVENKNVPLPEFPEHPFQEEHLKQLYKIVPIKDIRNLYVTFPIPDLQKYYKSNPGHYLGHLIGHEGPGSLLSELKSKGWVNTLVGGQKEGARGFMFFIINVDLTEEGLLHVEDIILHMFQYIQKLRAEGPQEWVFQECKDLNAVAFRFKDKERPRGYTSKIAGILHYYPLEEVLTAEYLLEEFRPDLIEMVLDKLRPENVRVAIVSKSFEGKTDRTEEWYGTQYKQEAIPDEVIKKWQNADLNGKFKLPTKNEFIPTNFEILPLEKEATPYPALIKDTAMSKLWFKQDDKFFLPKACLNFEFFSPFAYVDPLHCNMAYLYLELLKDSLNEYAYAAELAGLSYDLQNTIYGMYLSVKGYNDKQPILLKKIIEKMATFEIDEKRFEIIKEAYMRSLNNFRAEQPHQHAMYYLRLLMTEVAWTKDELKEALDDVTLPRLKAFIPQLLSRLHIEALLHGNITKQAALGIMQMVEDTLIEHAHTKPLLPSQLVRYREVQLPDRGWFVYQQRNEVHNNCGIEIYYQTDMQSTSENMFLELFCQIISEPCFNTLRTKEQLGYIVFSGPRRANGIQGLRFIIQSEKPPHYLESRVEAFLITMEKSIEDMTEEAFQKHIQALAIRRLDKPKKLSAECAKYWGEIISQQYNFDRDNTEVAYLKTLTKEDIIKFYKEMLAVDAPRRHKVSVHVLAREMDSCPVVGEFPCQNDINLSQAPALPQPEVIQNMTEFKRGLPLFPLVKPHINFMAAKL
Numbers without * were called inactive. This is one part of a sample in which hits are shown more often than they occur.

SMILES | IDE exosite inh
COc1ccc(C#Cc2ccc([C@@H]3[C@@H](CO)N4CCCCN(C(=O)Cc5ccncc5)C[C@H]34)cc2)cc1 | -0.517
N#Cc1ccc(-c2ccc([C@H]3[C@@H](CO)N4CCCCN(C(=O)Cc5ccccc5)C[C@@H]34)cc2)cc1 | 1.85
CCCC#Cc1ccc([C@H]2[C@H](CO)N3CCCCN(C(=O)Cc4ccccn4)C[C@@H]23)cc1 | 0.646
C[C@H]1CN([C@@H](C)CO)C(=O)CCCn2cc(nn2)CO[C@H]1CN(C)C(=O)Oc1ccc2ccccc2c1 | -2.38
O=C(Cc1ccccn1)N1CCCCN2[C@H](CO)[C@H](c3ccc(-c4ccc(F)cc4)cc3)[C@H]2C1 | 3.24
N#Cc1cccc(-c2ccc([C@H]3[C@H](CO)N4CCCCN(C(=O)Cc5ccncc5)C[C@@H]34)cc2)c1 | 2
O=C(Cc1ccccn1)N1CCCCN2[C@H](CO)[C@H](c3ccc(-c4ccccc4)cc3)[C@H]2C1 | -4.65*
O=C(Cc1cccnc1)N1CCCCN2[C@H](C1)[C@H](c1ccc(/C=C/c3ccccc3)cc1)[C@@H]2CO | -5.55*
N#Cc1cccc(-c2ccc([C@@H]3[C@@H](CO)N4CCCCN(C(=O)Cc5cccnc5)C[C@@H]34)cc2)c1 | 2.96
O=C(Cc1ccccn1)N1CCCCN2[C@H](C1)[C@H](c1ccc(Br)cc1)[C@@H]2CO | 4.45
O=C(Cc1ccccn1)N1CCCCN2[C@H](C1)[C@@H](c1ccc(C#Cc3ccccc3)cc1)[C@@H]2CO | -6.34*
CCC(=O)N1[C@@H]2Cn3c(ccc(C4=CCCC4)c3=O)[C@H]1[C@@H](C(=O)OC)[C@@H]2CO | 0.868
CN(C)CC#Cc1ccc([C@@H]2[C@H](CO)N3CCCCN(C(=O)Cc4ccccn4)C[C@@H]23)cc1 | -0.702
O=C1CNC[C@H]2[C@@H](c3ccc(Br)cc3)[C@H](CO)N12 | -0.306
O=C(Cc1cccnc1)N1CCCCN2[C@H](C1)[C@@H](c1ccc(C#CC3CCCC3)cc1)[C@@H]2CO | 4.66
O=C(Cc1cccnc1)N1CCCCN2[C@H](CO)[C@H](c3ccc(/C=C/c4ccccc4)cc3)[C@@H]2C1 | -11.2*
O=C(Cc1ccncc1)N1CCCCN2[C@H](CO)[C@H](c3ccc(C#Cc4ccccc4F)cc3)[C@@H]2C1 | -4.35*
N#Cc1cccc(-c2ccc([C@H]3[C@H]4CN(C(=O)Cc5ccncc5)CCCCN4[C@H]3CO)cc2)c1 | 1.33
CN1[C@@H](CO)[C@@H]2c3ccccc3NC[C@@H]21 | 2.56
N#Cc1cccc(-c2ccc([C@H]3[C@H]4CN(C(=O)Cc5cccnc5)CCCCN4[C@H]3CO)cc2)c1 | -0.13
O=C(Cc1cccnc1)N1CCCCN2[C@@H](CO)[C@H](c3ccc(/C=C/c4ccccc4)cc3)[C@@H]2C1 | -9.22*
N#Cc1ccc(-c2ccc([C@H]3[C@H]4CN(C(=O)Cc5ccccc5)CCCCN4[C@H]3CO)cc2)cc1 | 2.88
COCC#Cc1ccc([C@@H]2[C@H]3CN(C(=O)Cc4ccccn4)CCCCN3[C@H]2CO)cc1 | -0.478
O=C(Cc1ccccn1)N1CCCCN2[C@H](C1)[C@@H](c1ccc(-c3ccccc3)cc1)[C@@H]2CO | -1.21
O=C(O)[C@H]1[C@H](CO)[C@H]2Cn3c(ccc(-c4ccncc4)c3=O)[C@@H]1N2S(=O)(=O)c1ccccc1F | 0.784
SMILES | IDE exosite inh
O=C(Cc1ccccn1)N1CCCCN2[C@H](CO)[C@H](c3ccc(Br)cc3)[C@@H]2C1 | 4.54
O=C(Cc1ccccn1)N1CCCCN2[C@H](CO)[C@@H](c3ccc(Br)cc3)[C@@H]2C1 | 1.7
O=C(Cc1ccncc1)N1CCCCN2[C@H](C1)[C@@H](c1ccc(C#Cc3ccccc3F)cc1)[C@@H]2CO | -1.78
CCCC#Cc1ccc([C@@H]2[C@@H](CO)N3CCCCN(C(=O)Cc4ccccn4)C[C@H]23)cc1 | 0.228
O=C(Cc1cccnc1)N1CCCCN2[C@H](CO)[C@H](c3ccc(C#CC4CCCC4)cc3)[C@@H]2C1 | 1.44
C/C=C/c1ccc([C@H]2[C@@H](CO)N3CCCCN(C(=O)Cc4cccnc4)C[C@@H]23)cc1 | -0.182
O=C(Cc1ccccn1)N1CCCCN2[C@H](CO)[C@@H](c3ccc(Br)cc3)[C@H]2C1 | -0.922
N#Cc1cccc(-c2ccc([C@H]3[C@@H](CO)N4CCCCN(C(=O)Cc5ccccc5)C[C@@H]34)cc2)c1 | 2.46
O=C(Cc1ccccn1)N1CCCCN2[C@@H](CO)[C@H](c3ccc(-c4ccccc4F)cc3)[C@@H]2C1 | 0.00797
C/C=C/c1ccc([C@@H]2[C@H]3CN(C(=O)Cc4cccnc4)CCCCN3[C@H]2CO)cc1 | 0.339
O=C(Cc1ccccn1)N1CCCCN2[C@H](CO)[C@H](c3ccc(-c4ccccc4F)cc3)[C@H]2C1 | -4.39*
COc1cccc(CN2CC3(C2)[C@H](c2ccccc2)[C@H](CO)N3C(=O)Cc2ccccc2)c1 | 0.875
N#Cc1ccc(-c2ccc([C@@H]3[C@H]4CN(C(=O)Cc5ccccc5)CCCCN4[C@H]3CO)cc2)cc1 | 0.536
C/C=C/c1ccc(C2[C@@H]3CN(C(=O)C4CCOCC4)C[C@H]2N3)cc1 (some centres undefined) | 0.244
O=C(Cc1ccccn1)N1CCCCN2[C@H](CO)[C@@H](c3ccc(-c4ccccc4F)cc3)[C@H]2C1 | -0.276
Cc1ccccc1-c1ccc([C@@H]2[C@@H](CO)N3CCCCN(C(=O)Cc4ccccn4)C[C@@H]23)cc1 | -9.54*
O=C(Cc1cccnc1)N1CCCCN2[C@H](CO)[C@H](c3ccc(C#CC4(O)CCCC4)cc3)[C@H]2C1 | 2.23
C/C=C/c1ccc([C@@H]2[C@@H](CO)N3CCCCN(C(=O)Cc4cccnc4)C[C@H]23)cc1 | 1.25
N#Cc1cccc(-c2ccc([C@H]3[C@@H](CO)N4CCCCN(C(=O)Cc5ccccc5)C[C@H]34)cc2)c1 | 3.12
O=C(Cc1ccccn1)N1CCCCN2[C@@H](CO)[C@@H](c3ccc(-c4ccccc4F)cc3)[C@@H]2C1 | -5.62*
CCCC#Cc1ccc([C@H]2[C@@H](CO)N3CCCCN(C(=O)Cc4ccccn4)C[C@H]23)cc1 | -1.44
O=C(Cc1ccccc1)N1CCCCN2[C@H](CO)[C@H](c3ccc(C#Cc4ccccc4)cc3)[C@@H]2C1 | -1.91
O=C(Cc1ccccn1)N1CCCCN2[C@@H](CO)[C@@H](c3ccc(-c4ccccc4)cc3)[C@@H]2C1 | -3.54*
O=C(Cc1ccccc1)N1CCCCN2[C@@H](CO)[C@H](c3ccc(C#CC4(O)CCCC4)cc3)[C@@H]2C1 | 3.36
N#Cc1cccc(-c2ccc([C@@H]3[C@H]4CN(C(=O)Cc5ccncc5)CCCCN4[C@H]3CO)cc2)c1 | 1.03
